Measurements published in PubChem BioAssay AID1477 (National Center for Advancing Translational Sciences (NCATS), 2009).
Fewer than 10 of roughly 230,000 compounds were called active. Another 3% or so got no clear call; they are omitted. The list is a sample of the results. Values without a mark were called inactive. Calls come from the whole dose curve; as a rule, active = well fitted curve in the direction sought with a large enough effect; inconclusive = small, poorly fitted or top-dose-only effect, or effect the other way, or another doubt; inactive = no such curve, though single readings can be large or run the other way.

Each compound was assayed against Runt-related transcription factor 1 (Homo sapiens) + Core-binding factor subunit beta (Homo sapiens) (UniProt Q01196+Q13951) (assay: qHTS Assay for Compounds Blocking the Interaction Between CBF-beta and RUNX1 for the Treatment of Acute Myeloid Leukemia). Details: AlphaScreen CBFb-His/RUNX1-biotin binding, biochemical; series mostly up to 59.8 µM.
Chain of Runt-related transcription factor 1 (Homo sapiens) + Core-binding factor subunit beta (Homo sapiens) (Q01196 whole entry, looked up): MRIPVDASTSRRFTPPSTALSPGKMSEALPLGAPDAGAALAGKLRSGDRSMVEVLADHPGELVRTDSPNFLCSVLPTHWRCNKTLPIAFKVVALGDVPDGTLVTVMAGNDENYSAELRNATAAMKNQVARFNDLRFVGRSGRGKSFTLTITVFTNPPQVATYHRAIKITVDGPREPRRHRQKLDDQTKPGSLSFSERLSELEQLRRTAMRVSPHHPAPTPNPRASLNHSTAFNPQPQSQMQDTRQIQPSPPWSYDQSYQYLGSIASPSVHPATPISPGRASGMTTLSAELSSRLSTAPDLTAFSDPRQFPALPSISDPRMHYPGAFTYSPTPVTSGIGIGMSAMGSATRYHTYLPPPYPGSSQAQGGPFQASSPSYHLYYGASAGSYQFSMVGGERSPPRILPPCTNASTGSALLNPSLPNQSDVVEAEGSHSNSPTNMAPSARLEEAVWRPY
Chain of Runt-related transcription factor 1 (Homo sapiens) + Core-binding factor subunit beta (Homo sapiens) (Q13951 whole entry, looked up): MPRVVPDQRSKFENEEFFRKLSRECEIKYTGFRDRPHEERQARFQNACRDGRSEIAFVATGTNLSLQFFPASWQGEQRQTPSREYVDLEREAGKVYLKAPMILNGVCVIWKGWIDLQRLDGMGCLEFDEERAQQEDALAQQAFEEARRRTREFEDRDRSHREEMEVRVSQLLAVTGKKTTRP
Description: NIH Chemical Genomics Center [NCGC]
NIH Molecular Libraries Probe Production centers Network [MLPCN]
Assay Submitter (PI): Paul Liu
Core Binding Factor (CBF) abnormalities are associated with 20-25% of all acute myeloid leukemias (AML), of which 5-10% are further sub classified as acute myelomonocytic leukemia with eosinophilia, also known as M4Eo in the FAB classification scheme. This subtype of leukemia is usually associated with chromosome 16 inversion (p13:q22). Chromosome 16 inversion results in formation of the fusion oncogene CBFB-MYH11, which encodes the fusion protein CBF-beta-SMMHC.
It has been hypothesized that the interference of CBF-beta and RUNX1 binding could have therapeutic implications for patients with CBF mediated leukemias. We developed a CBF-beta and RUNX1 binding assay in AlphaScreenTM format and optimized it for high throughput screening to search for inhibitors. The goal of this project is to screen MLPCN's compound collection (MLSMR) for identifying the inhibitors of the interaction between CBF-beta and RUNX1 proteins as research probes. If these probes work well in the animal models, the ultimate goal of this project is to development a new drug treatment for this disease.
This assay can not be used to assess how apparent inhibitors interfere with protein binding, and whether inhibitors specifically bind to either protein. Disruption of this protein-protein interaction, through any mechanism, is the intended target activity.
NCGC Assay Protocol Summary:
Step, Parameter, Description
(1) Reagent, 3 uL CBFb-His/RUNX1-biotin mix incubated together for 20 minutes at room temperature (30 nM each)
(2) Compound or control, 23 nL compound stock solution
(3) Incubation, 15 minutes at Room temperature
(4) Reagent, 1 uL 50 ng each of beads (Nickel beads and streptavidin beads)
(5) Incubation, 90 minutes at Room temperature
(6) Detection, Excitation=365 nm Emission=440 nm, Envision reader in AlphaScreenTM mode
Keywords: MLSMR, MLPCN, NIH Roadmap, qHTS, NCGC, Core binding factor, CBF, CBF-beta, Acute myeloid leukemia
Note: % of control where 0% means no effect.

Row | Structure (SMILES) | activity, negative = inhibition
1 | CN(C)/C=C(/C(=O)c1ccc(F)cc1)S(=O)(=O)c1ccc(F)cc1 | inactive
2 | COc1ccc(C2c3[nH]c4ccccc4c3CCN2CCCn2cccn2)cc1C (stereo not drawn) | inactive
3 | S=c1nc(C23CC4CC(CC(C4)C2)C3)nc2sccn12 | inactive
4 | Cc1ccc(-c2ccc(/C=C(\C#N)C(N)=S)o2)c([N+](=O)[O-])c1 | inactive
5 | Cc1cccc(N2CCN(C(=O)c3cccc(S(=O)(=O)N4CCc5ccccc5C4)c3)CC2C)c1 (stereo not drawn) | inactive
6 | CCO[C@@H]1OC(C(=O)NC2CC2)=C[C@H](C)[C@H]1CCCO | inactive
7 | CCC1(CC)C(=O)C2=C3C1[C@H](C(=O)OC)C=C(C(=O)OC)C[C@H]3[C@H]1C(=O)N(Cc3ccccc3)C(=O)[C@H]1[C@H]2C (stereo partly drawn) | inactive
8 | CC(=O)OCC(NC(=O)C(Cc1ccccc1)NC(=O)OC(C)(C)C)C1OC(n2ccc(=O)[nH]c2=O)C(OC(C)=O)C1OC(C)=O (stereo not drawn) | inactive
9 | COc1cc(S(=O)(=O)N2CCOCC2)ccc1NC(=O)COc1ccc(N(C)S(=O)(=O)c2ccc(C)cc2)cc1 | inactive
10 | CNC(=O)/C(C#N)=C/c1c(F)cccc1Cl | inactive
11 | CCCCNC(=O)CSc1nc2ccc(NC(=O)CSc3nnc(N)s3)cc2s1 | inactive
12 | CN(CC(=O)Nc1ccc(F)cc1)CC(=O)Nc1ccc(Cl)c(S(=O)(=O)N2CCOCC2)c1 | inactive
13 | NC(=O)c1ccc(NC(=O)COC(=O)c2c3c(nc4ccccc24)/C(=C\c2ccc4c(c2)OCO4)CCC3)cc1 | inactive
14 | COc1cc(OC)c2c(C)cc(=O)oc2c1C(CCN1CCCCC1)c1ccc(N(C)C)cc1 (stereo not drawn) | inactive
15 | Cc1cc(C(=O)NCCc2ccc(Cl)cc2)n(-c2ccccc2)n1 | inactive
16 | Cc1ccc(CNC(=O)C2(C(F)(F)F)C/C(=C\Cc3ccccc3)CCCO2)o1 (stereo not drawn) | inactive
17 | CCCN1CCC(=O)N(C(CSc2ccc(C)cc2)Cc2ccccc2)CC1 (stereo not drawn) | inactive
18 | Cn1ncc(N2CCN(S(=O)(=O)c3ccc(Br)cc3)CC2)c(Cl)c1=O | inactive
19 | CC1(C)OC(C(O)(c2ccccc2)c2ccccc2)C(C(O)(c2ccccc2)c2ccccc2)O1 (stereo not drawn) | 6.37% [at 13.1 µM]
20 | CCc1c(C)nc2c(-c3ccccc3)c(C)nn2c1Nc1ccc(NC(C)=O)cc1 | inactive
21 | Cn1ncc2c(NNC(=O)Cc3cccc4ccccc34)ncnc21 | inactive
22 | O=c1ccn([C@@H]2O[C@H](COP(=O)(O)OP(=O)(O)OP(=O)(O)O)[C@@H](O)[C@H]2O)c(=O)[nH]1 | inactive
23 | CCC/C(C)=N\Nc1nc2c(c(=O)n(C)c(=O)n2C)n1C | inactive
24 | O=C1CN(Cc2ccccc2)S(=O)(=O)c2ccccc21 | inactive

Row | Structure (SMILES) | activity, negative = inhibition
25 | CCc1nnc(NC(=O)[C@@H](NC(=O)c2cccc(C)c2)C(C)C)s1 | inactive
26 | O=[N+]([O-])c1ccccc1S(=O)(=O)Nc1cccc2cccnc12 | inactive
27 | N#Cc1c(C(F)(F)F)cc(-c2cccs2)nc1N1CCCCC1 | inactive
28 | COc1ccc2nc(NC(=O)[C@@H]3CCCN3C(=O)c3cccs3)sc2c1 | inactive
29 | Cc1ccc(OCCCCN2CCCCC2)c(Br)c1 | inactive
30 | C[C@H]1Cc2c(-c3ccccc3)nc3c(c2CO1)CN(C(=O)C1CC1)CC3 | -2.96% [at 13.1 µM]
31 | COc1ccc(-c2nc3c(c4c2C[C@H](c2ccccc2)OC4)CN(S(=O)(=O)c2c(C)noc2C)CC3)c(C)c1 | 2.29% [at 13.1 µM]
32 | CCOC(=O)C1=C(CSc2nnnn2C)N(C)C(=O)NC1c1ccccc1 (stereo not drawn) | inactive
33 | COc1ccc(SC[C@H](Cc2ccccc2)N2CCN(CCc3ccccc3)CCC2=O)cc1 | inactive
34 | CON(C)S(=O)(=O)c1ccc2c(c1)NC(=O)C1CCCN21 (stereo not drawn) | inactive
35 | O=C(NCCc1ccccn1)c1cccnc1Oc1ccc(Cl)cc1 | inactive
36 | COc1ccc(SCCN2CCN(CC(C)C)CCC2=O)cc1 | inactive
37 | Cc1ccccc1C(OCCN(C)C)C1CCCCC1 (stereo not drawn) | inactive
38 | COC(=O)c1ccc(C(NC(=O)OCc2ccccc2)/C(F)=C/[C@@H](C)C(=O)O)cc1 (stereo partly drawn) | inactive
39 | C[C@@H]1O[C@@H](OC[C@H]2O[C@@H](Oc3cc(O)c4c(c3)O[C@H](c3ccc(O)c(O)c3)CC4=O)[C@H](O)[C@@H](O)[C@@H]2O)[C@H](O)[C@H](O)[C@H]1O | inactive
40 | COc1ccc(NC(=O)CSc2ncnc3[nH]ncc23)cc1 | inactive
41 | COc1ccc(-c2nc3c(c4c2C[C@H](c2ccccc2)OC4)CN(C(=O)c2cccnc2)CC3)c(C)c1 | 2.51% [at 13.1 µM]
42 | CC1CCN(C(=S)c2ccc(-c3ccc(Cl)cc3Cl)o2)CC1 | inactive
43 | O=C(/C=C/c1ccc(OCc2c(F)cccc2Cl)cc1)N1CCOCC1 | inactive
44 | OCCC(O)CO (stereo not drawn) | inactive
45 | COc1ccc2cc(-c3[nH]ncc3CNCCn3nc(C)cc3C)ccc2c1 | inactive
46 | COC(=O)c1ccc([C@@H](O)[C@H](C)C(=O)CC(=O)OC(C)(C)C)cc1 | inactive
47 | O=C(Nc1cc(C(=O)Nc2ccc(S(=O)(=O)O)cc2)cc(C(=O)Nc2ccc(S(=O)(=O)O)cc2)c1)Nc1cc(C(=O)Nc2ccc(S(=O)(=O)O)cc2)cc(C(=O)Nc2ccc(S(=O)(=O)O)cc2)c1 | inactive
48 | Cc1ccccc1C(CC(=O)c1cccs1)C(C#N)C#N (stereo not drawn) | inactive

Row | Structure (SMILES) | activity, negative = inhibition
49 | CC[C@H](C)[C@H](NC(=O)[C@@H](N)CCC(=O)O)C(=O)N[C@@H](CC(C)C)C(=O)N[C@@H](CC(=O)O)C(=O)N[C@H](C(=O)N1CCC[C@H]1C(=O)N[C@@H](CO)C(=O)N[C@H](C(=O)O)[C@@H](C)O)C(C)C | inactive
50 | CCCCOc1ccc(C(=O)N/C(=C/C=C/c2ccccc2)C(=O)N2CCOCC2)cc1 | inactive
51 | CC(Oc1cccc(NC(=O)c2cccs2)c1)C(=O)c1ccccc1 (stereo not drawn) | inactive
52 | Cc1cccc(Nc2nc3c(S(=O)(=O)c4ccccc4)nnn3c3ccccc23)c1C | inactive
53 | CCO[C@@H]1OC(C(N)=O)=C[C@H](c2ccc(Br)cc2)[C@H]1CCCO | inactive
54 | O=c1c(O)c(-c2ccc(O)cc2)oc2ccccc12 | inactive
55 | N=c1n(CCc2ccccc2)c2ccccc2n1Cc1ccccc1F | inactive
56 | O=C1CCC(=O)N(O)CCCCCNC(=O)CCC(=O)N(O)CCCCCNC(=O)CCC(=O)N(O)CCCCCN1 | inactive
57 | CC1CN(c2nc(-c3ccccc3)nnc2-c2ccccc2)CC(C)O1 (stereo not drawn) | inactive
58 | CCOCCCNCc1ccc(OCc2ccc(F)cc2)c(OC)c1 | inactive
59 | O=C(NCc1ccco1)c1ccc(NS(=O)(=O)c2cccc([N+](=O)[O-])c2)cc1 | inactive
60 | COc1cc(OC)c2c(c1C(CCN1CCCCC1)c1ccc(N(C)C)cc1)OC(=O)CC2c1ccc(N(C)C)cc1 (stereo not drawn) | inactive
61 | O=C(NCC1CCCO1)c1ccccc1-c1nc(-c2ccccc2Cl)no1 (stereo not drawn) | inactive
62 | COc1ccc(CCNC(=O)CSc2nc(-c3ccc(OC)c(OC)c3)ccc2C#N)cc1 | inactive
63 | COc1ccc(C[C@H](C(=O)O)N2C(=O)c3ccc(C(=O)O)cc3C2=O)cc1 | inactive
64 | O=C(N/N=C/c1ccc(Cl)cc1)c1nc2ccc([N+](=O)[O-])cc2c(=O)[nH]1 | inactive
65 | COc1ccc(-c2ccc(OC)c(C3C4C=CCC(C)C4C(=O)N3Cc3ccccc3)c2)cc1C (stereo not drawn) | inactive
66 | O=S(O)S(=O)(=O)O | inactive
67 | CCN(CC)N=Nc1cccc(NC(C)=O)c1 | inactive
68 | Cc1cc(N(C)C)nc(Cl)n1 | inactive
69 | CN(C)C(=O)c1ccc2c(c1)C1C3CCC(C3)C1C(c1ccccc1)N2 (stereo not drawn) | inactive
70 | COC(=O)c1c(C)oc(C)c1S(=O)(=O)Nc1ccc(C(C)C)cc1 | inactive
71 | O=C(/C=C/c1ccc2c(c1)OCO2)NCc1cn2cc(Cl)ccc2n1 | inactive
72 | C=CCCC(=O)Nc1nc(C)c(-c2csc(Nc3ccc(Cl)cc3)n2)s1 | inactive

Row | Structure (SMILES) | activity, negative = inhibition
73 | COc1ccc2[nH]c3c(C)c4cc[n+](C)cc4c(C)c3c2c1 | inactive
74 | CCCCCCCC1=Cc2ccc(F)cc2C(C(C(=O)OC)C(=O)OC)N1C(=O)OC (stereo not drawn) | inactive
75 | CCOC(OCC)OCC | inactive
76 | Cc1ccc(-c2nnc(-n3nnc4ccccc43)c3ccccc23)cc1 | inactive
77 | COc1ccc(C2CC(O)(c3ccccc3)Oc3cc(C)cc(C)c32)cc1 (stereo not drawn) | inactive
78 | CC(=O)Nc1ccc(S(=O)(=O)N2N=NC3C2C2CC4C3(CN(C(=O)OC(C)(C)C)S4(=O)=O)O2)cc1 (stereo not drawn) | inactive
79 | C=C1CCN(C(CC(C)C)C(=O)NCc2cc(OC)c(OC)c(OC)c2)S(=O)(=O)c2ccccc21 (stereo not drawn) | inactive
80 | COc1cc(NC(=S)N2CCCC(C)C2)c(OC)cc1Cl (stereo not drawn) | inactive
81 | COC(=O)CCc1ccccc1S(=O)(=O)N(CCC(=O)OC)Cc1ccccc1 | inactive
82 | OC1CCCN(c2ncnc3c2nnn3Cc2c(F)cccc2Cl)C1 (stereo not drawn) | inactive
83 | COc1ccc(CN2CCC(=O)c3ccccc3S2(=O)=O)cc1 | inactive
84 | COc1ccc(C2/C=C\CN(Cc3ccco3)C(C)C(=O)N2Cc2ccc(F)cc2)cc1 (stereo not drawn) | inactive
85 | CCCCc1nn(-c2ccccc2C(F)(F)F)c(=O)n1Cc1ccc(-c2ccccc2S(=O)(=O)NC(=O)c2sccc2C)cc1 | inactive
86 | O=c1[nH]nc(SCCS(=O)(=O)c2ccc(F)cc2)n1-c1ccccc1C(F)(F)F | inactive
87 | O=C(O)c1ccc(NS(=O)(=O)c2ccc3c(c2)C(=O)c2cc(S(=O)(=O)Nc4ccc(C(=O)O)cc4)ccc2-3)cc1 | inactive
88 | COc1ccc(N)c(OC)c1 | inactive
89 | COc1ccc(NC(=O)C2C3C=CC(C3)C2C(=O)NCc2ccccn2)c(OC)c1 (stereo not drawn) | inactive
90 | COc1cccc(OC)c1C(=O)NC(=S)Nc1ccc(N2CCOCC2)c(Cl)c1 | inactive
91 | Cn1c(=O)c2c(-c3cccc(Br)c3)c(C#N)c(N)nc2n(C)c1=O | inactive
92 | O=C(NCC1CC1)C1(C(F)(F)F)C/C(=C\CCO)CCCO1 (stereo not drawn) | inactive
93 | CCN(CC)/[N+]([O-])=N/Oc1cc(O/[N+]([O-])=N/N2CCCC2CO)c([N+](=O)[O-])cc1[N+](=O)[O-] (stereo not drawn) | inactive
